The record followed here is PubChem BioAssay AID1014 (NMMLSC, 2008).

Activity calls are given as the source filed them. Cut-off read from the data, not from the text of the source: active = inhibition of mean fluorescence above about 33%; inactive = the rest.

The assay is described as follows: quorum sensing inhibitors in bacterial reporter, SAR follow-up, flow cytometry, SAR analogs (AID 1014).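 Note: Staphylococcus aureus RN6390 with RNAIII-GFP reporter stimulated by AIP; bacteria incubated with compound for 3 hours at 37 °C.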 To be noted: at 20 µM, stronger effect = higher value; inhibition of percent positive cells: flow cytometry fluorescence, measured here: percent reporter-positive cells. In general terms: A flow cytometer gives signals particle by particle.

Consider `O=C(O)c1cc([N+](=O)[O-])cc([N+](=O)[O-])c1Nc1ccc(Cl)cc1`, for which the inhibition of mean fluorescence was -16.3% (inactive) and the inhibition of percent positive cells was 0.2%.

On to `COc1c(F)c(F)c(C(=O)O)c(Nc2ccc(C)cc2)c1F`, for which the inhibition of mean fluorescence is 9.1% (inactive) and the inhibition of percent positive cells was -1.6%.

For the compound `CCOC(=O)c1c(C)oc2cc(Br)c(O)c(C=O)c12`, the inhibition of mean fluorescence was -4.5% (inactive) and the inhibition of percent positive cells was determined as 2.9%.

Turning to `Nc1c(Nc2ccccc2C(=O)O)c2ccccc2oc1=O`, the inhibition of mean fluorescence was 0% (inactive) and the inhibition of percent positive cells is -2.2%.

With `CCc1ccc(S(=O)(=O)c2n[nH]n3c2nc(=O)c2ccccc23)cc1`, the inhibition of mean fluorescence is 87.7% (active) and the inhibition of percent positive cells came to 53.5%.

Consider `O=C(CSc1cn(CC(=O)N2CCCCC2)c2ccccc12)Nc1ccc2c(c1)OCO2`, for which the inhibition of mean fluorescence is -6.3% (inactive) and the inhibition of percent positive cells is -0.1%.

For the compound `Cc1ccccc1C(=O)N1CCC(C(=O)Nc2ccc3c(c2)OCO3)CC1`, the inhibition of mean fluorescence was -8.8% (inactive) and the inhibition of percent positive cells is -0.4%.

For `COc1ccc(Nc2nc3c(S(=O)(=O)c4ccc(C(C)C)cc4)nnn3c3ccccc23)cc1`, the inhibition of mean fluorescence was -10.2% (inactive) and the inhibition of percent positive cells came out at 0.3%.

On to `CC1CCc2nn(CC(=O)Nc3ccc4c(c3)OCCO4)cc2C1` (configuration not stated), for which the inhibition of mean fluorescence was 4.5% (inactive) and the inhibition of percent positive cells came out at 0%.

`O=C(O)c1sc2ccccc2c1Nc1ccccc1`: the inhibition of mean fluorescence is -2.8% (inactive) and the inhibition of percent positive cells was 0.6%.

For `COc1ccc(S(=O)(=O)c2nnn3c2nc(Nc2cccc(C)c2)c2ccccc23)cc1`, the inhibition of mean fluorescence was -7.2% (inactive) and the inhibition of percent positive cells was determined as 0.1%.

For `COc1ccc(N2CCN(C(CNC(=O)c3ccccc3F)c3cccnc3)CC2)cc1` (configuration not stated), the inhibition of mean fluorescence is -65.6% (inactive) and the inhibition of percent positive cells was -1.1%.

As for `CC1CCN(C(C(=O)NC2CCCCC2)c2cc3c(cc2[N+](=O)[O-])OCO3)CC1` (configuration not stated), the inhibition of mean fluorescence was 6% (inactive) and the inhibition of percent positive cells was found to be 0.7%.

Consider `CCOC(=O)c1cnc2ccc(OC)cc2c1Nc1ccccc1C(=O)O`, for which the inhibition of mean fluorescence was -23.9% (inactive) and the inhibition of percent positive cells is -1.3%.

`Cc1ccc(C(C)C)c(OCC(=O)Nc2sc3c(c2C#N)CCCCC3)c1`: the inhibition of mean fluorescence is -18.6% (inactive) and the inhibition of percent positive cells was -0.9%.

As to `O=C(Nc1ccc2c(c1)OCCO2)N1CCCC(CN2CCc3ccccc3C2)C1` (configuration not stated), the inhibition of mean fluorescence was -1.4% (inactive) and the inhibition of percent positive cells stood at 0.1%.

As to `COc1c(F)c(F)c(C(=O)O)c(Nc2ccc(C)cc2C)c1F`, the inhibition of mean fluorescence is 67.8% (active) and the inhibition of percent positive cells was 13.3%.

As for `Cc1nnc2c3ccccc3nc(Nc3ccccc3C(=O)O)n12`, the inhibition of mean fluorescence was 18.4% (inactive) and the inhibition of percent positive cells is -0.2%.

As for `O=C(Nc1ccc2c(c1)OCO2)C1CCCN(C(=O)c2cnn(-c3ccccc3)c2-n2cccc2)C1` (configuration not stated), the inhibition of mean fluorescence was -23.9% (inactive) and the inhibition of percent positive cells was 0.1%.

On to `CC(C)c1ccc(NC(=O)C(c2ccc3c(c2)OCO3)N2CCN(C(=O)c3ccco3)CC2)cc1` (configuration not stated), for which the inhibition of mean fluorescence is -33.9% (inactive) and the inhibition of percent positive cells is -1.4%.

With `O=C(NCC(c1cccnc1)N1CCN(c2ccccc2F)CC1)c1ccccc1F` (configuration not stated), the inhibition of mean fluorescence was -1.3% (inactive) and the inhibition of percent positive cells is -0.4%.

On to `O=C(NCC(c1cccnc1)N1CCN(c2ccccc2F)CC1)c1ccccc1` (configuration not stated), for which the inhibition of mean fluorescence was -24.2% (inactive) and the inhibition of percent positive cells is -1.5%.

`O=C(O)c1cc(Nc2ccccc2C(=O)O)nc(Nc2ccccc2C(=O)O)n1`: the inhibition of mean fluorescence is 2.4% (inactive) and the inhibition of percent positive cells is -0.3%.

`NC1=NC(=O)CC(C(=O)Nc2ccccc2)S1` (configuration not stated): the inhibition of mean fluorescence was -19.2% (inactive) and the inhibition of percent positive cells was -0.6%.

In the case of `COc1ccc(Nc2nc3c(S(=O)(=O)c4ccc(C(C)(C)C)cc4)nnn3c3ccccc23)cc1`, the inhibition of mean fluorescence was -16.7% (inactive) and the inhibition of percent positive cells was -0.8%.

As to `CN1CCN(C(=O)C(=O)Nc2ccc3c(c2)OCO3)CC1`, the inhibition of mean fluorescence was -2.5% (inactive) and the inhibition of percent positive cells was found to be 0.1%.

Take `CN1CCN(C(C(=O)NC2CCCCC2)c2cc3c(cc2[N+](=O)[O-])OCO3)CC1` (configuration not stated): the inhibition of mean fluorescence is -5.8% (inactive) and the inhibition of percent positive cells is -0.4%.

As for `CCOC(=O)c1cnc2c(OC)cccc2c1Nc1ccccc1C(=O)O`, the inhibition of mean fluorescence was -42.9% (inactive) and the inhibition of percent positive cells is -1.1%.

Take `COc1ccc(Nc2ccccc2C(=O)O)cc1`: the inhibition of mean fluorescence is 0.6% (inactive) and the inhibition of percent positive cells is -2.8%.

As for `Cc1ccc(S(=O)(=O)c2nnn3c2nc(Nc2cccc(C)c2)c2ccccc23)cc1`, the inhibition of mean fluorescence is 5.4% (inactive) and the inhibition of percent positive cells worked out at 1.5%.

On to `CC1CCN(C(C(=O)Nc2ccc(C(C)C)cc2)c2ccc3c(c2)OCO3)CC1` (configuration not stated), for which the inhibition of mean fluorescence is 35% (active) and the inhibition of percent positive cells was -0.9%.

`O=C(NCC(c1cccnc1)N1CCN(c2ccc(F)cc2)CC1)c1cccs1` (configuration not stated): the inhibition of mean fluorescence was 20.1% (inactive) and the inhibition of percent positive cells is -0.3%.

For `Cc1ccc(Nc2nc3c(S(=O)(=O)c4ccc(C)cc4)nnn3c3ccccc23)cc1`, the inhibition of mean fluorescence was -16% (inactive) and the inhibition of percent positive cells worked out at 0.9%.

For the compound `O=C(Nc1ccc2c(c1)OCO2)C(c1ccc(Cl)cc1)N1CCN(C(=O)c2ccco2)CC1` (configuration not stated), the inhibition of mean fluorescence was 2.2% (inactive) and the inhibition of percent positive cells was -0.3%.

On to `O=C(NC1CCCCC1)C(c1cc2c(cc1[N+](=O)[O-])OCO2)N1CCCCC1` (configuration not stated), for which the inhibition of mean fluorescence is 12% (inactive) and the inhibition of percent positive cells is -0.2%.

As to `O=C(NCC(c1cccnc1)N1CCN(c2ccccc2)CC1)c1ccc(F)cc1` (configuration not stated), the inhibition of mean fluorescence was -24.9% (inactive) and the inhibition of percent positive cells was -0.8%.
